According to PubChem BioAssay (NCATS):
Values joined by “and” are separate entries in the source; they are usually repeats but may differ in a detail not shown here. Equal entries are not always repeated. Records with an inconclusive call do not appear. Values without a mark were called inactive. Active and inactive are the calls of the source. The call rests on the fitted dose curve; in most records, active means well fitted inhibition curve with a large enough effect; inconclusive means small, poorly fitted or top-dose-only effect; inactive means flat fitted curve, though single readings scatter. Where a SMILES comes first, the peptide text is derived from it. [ ]: non-standard residue; d: D form. Ala(indol-2-yl) = N[C@@H](Cc1cc2ccccc2[nH]1)C(=O)O; Aib = CC(C)(N)C(=O)O

test system: KB-3-1; experiment: Cytotoxic Profiling of Annotated Libraries Using Quantitative High-Throughput Screening (AID 1296008); details: Five cell lines viability, CellTiter-Glo ATP luminescence, 48-72 h; max response: stronger effect = lower value; further: nearly all actives have a fitted effect of over 60% in size
Excerpt: Cell-based phenotypic screening is a commonly used approach to discover biological pathways, novel drug targets, chemical probes and high-quality hit-to-lead molecules. Many hits identified from high-throughput screening campaign are ruled out through a series of follow-up potency, selectivity/specificity, and cytotoxicity assays. Prioritization of molecules with little or no cytotoxicity for a more in-depth downstream evaluation influence the future direction of projects, so cytotoxicity profiling of the screening libraries at early stage is essential for increasing the likelihood of candidate success. […] For the annotated library, we also examined the primary targets and mechanistic pathways regularly associated with cell death. To our knowledge, this is the first study to use high-throughput screening to profile large libraries for cytotoxicity assessment in both normal and cancer cell lines. In summary, the results generated here constitutes a valuable resource for the scientific community and provides insight on identifying cytotoxic compounds with particular mechanisms of action, and prioritizing compounds with suitable cytotoxicity profile for further evaluation.
A pintool (Kalypsys) was used to transfer 23 nL of compound solution to the 1536-well assay plates. After 48 or 72 hr incubation at 37 degree Celsius, 5% CO2 and 95% humidity, 2.5 uL of CellTiter-Glo (Promega) was dispensed into each well using a dispenser (Aspect Automation, St. Paul, MN) with solenoid valves (Lee Valves, Westbrook CT). Plates were left at room temperature for 10 min before imaging the ATP-coupled luminescence using a ViewLux microplate imager (PerkinElmer, Waltham, MA).
On the % scale 0 is the no-effect control and ±100 the full control effect; potency means the concentration at half of the fitted maximal effect.

Structure (SMILES)	max response	Potency	outcome
Clc1ccc([C@@H]2C[C@H]3CC[C@@H]2N3)cn1	-6.98%	–	–
COc1ccc(CCNCc2ccc(OC)c3ccccc23)cc1	-13.8%	–	–
COC1CC(O[C@H]2CC[C@]3(C=O)C4CC[C@]5(C)[C@@H](C6=CC(=O)OC6)CC[C@]5(O)[C@@H]4CC[C@@H]3C2)OC(C)C1O[C@@H]1O[C@H](CO)[C@@H](O[C@@H]2O[C@H](CO)[C@@H](O)[C@H](O)[C@H]2O)[C@H](O)[C@H]1O (stereo not given in full)	–	0.174 µM (active)	–
Cc1[nH]c2ccc(Cl)cc2c1CCN(C)C	3.8%	–	–
CC1=CC2OC3[C@H](O)C[C@@](C)([C@]34CO4)[C@@]2(CO)[C@H](O)C1=O (stereo not given in full)	–	4.61 µM (active)	–
N#Cc1ccc([C@H]2CCCC[C@H]2O)cc1C(F)(F)F	-5.63%	–	–
CC[C@@H]1C[C@H]2CC[C@H](O2)[C@H](C)C(=O)O[C@@H](C)C[C@@H]2CC[C@@H](O2)[C@@H](C)C(=O)O[C@H](C)C[C@H]2CC[C@H](O2)[C@H](C)C(=O)O[C@@H](C)C[C@@H]2CC[C@@H](O2)[C@@H](C)C(=O)O1	–	0.0968 µM (active)	–
C1CN(P2(N3CC3)=NP(N3CC3)(N3CC3)=NP(N3CC3)(N3CC3)=N2)CCO1 (stereo not given)	42.2%	–	–
Fc1cc(F)c2c(c1)C1C=CCC1C(c1cccnc1)N2 (stereo not given)	–	4.61 µM (active)	–
CC(=O)NCCCOc1ccc(C(=O)N2CCC(N3C(=O)CCc4ccccc43)CC2)cc1	5.83%	–	–
Cc1nnc2n1-c1sc(Br)cc1C(c1ccccc1Cl)=NC2	-25.2%	–	–
CO/C1=C\C(C)=C\[C@@H](C)[C@@H](O)[C@@H](C)C/C(C)=C/C=C/[C@H](OC)[C@@H]([C@@H](C)[C@@H](O)[C@H](C)[C@@]2(O)C[C@@H](O)[C@H](C)[C@@H](C(C)C)O2)OC1=O	–	0.0611 µM (active)	–
C/C=C(\CC)C(=O)NC(N)=O	-1.21%	–	–
NC(=O)c1ncn2c1CN=C(c1ccccc1Br)c1cc(F)ccc1-2	5.47%	–	–
CC(=O)[C@@]1(O)CC[C@H]2[C@@H]3CCC4=CC(=O)CC[C@]4(C)C3(F)[C@@H](O)C[C@@]21C (stereo not given in full)	-10.8%	–	–
C=C(C)C(=O)O[C@H]1[C@@H]2[C@H](C)C(=O)O[C@@H]2C[C@@H](C)[C@@H]2C=CC(=O)[C@]21C	–	3.21 µM (active)	–
CC1(C)C(=O)N(c2ccc(C#N)c(C(F)(F)F)c2)C(=O)N1CCCCO	-3.73%	–	–
Cc1c(N2C(=O)[C@@H]3[C@H](O)CCN3C2=O)ccc(C#N)c1Cl	-9.81%	–	–
C=C1C2(C)CC3C(C)(O)C4=CC(=O)OC(C)(C)C4=CCC3(C)C13C(=O)OC(C)C3(O)C2=O (stereo not given)	-10.5%	–	–
C[C@@H]1CCC2[C@@H](C)C(=O)OC3O[C@@]4(C)CCC1[C@]32OO4 (stereo not given in full)	-7.11%	–	–

Structure (SMILES)	max response	Potency	outcome
CC(=O)C1CCC2C3CCC4C[C@@H](O)CCC4(C)C3CCC12C (stereo not given in full)	0.129%	–	–
C=C1CC[C@H]2[C@@H](/C=C(\C)C(=O)[C@@]3(OC(C)=O)C[C@H](C)[C@H](OC(=O)c4ccccc4)[C@@H]3[C@H]1OC(C)=O)C2(C)C	4.96%	–	–
C#CC1(O)CCC2C3CCC4=CC(=O)CCC4=C3C=CC21C (stereo not given)	–	6.51 µM (active)	–
CCC1CN2CCC3(C(=O)Nc4cccc(O)c43)C2CC1/C(=C/OC)C(=O)OC (stereo not given)	-16.6%	–	–
C[C@@H]1[C@H]2Cc3ccc(O)cc3[C@]1(C)CCN2C	-14.3%	–	–
CC(C)(NC(=O)[C@@H](N)Cc1ccc(O)cc1)C(=O)N[C@@H](Cc1cc2ccccc2[nH]1)C(=O)N[C@@H](Cc1ccccc1)C(=O)O (H-Y[Aib][Ala(indol-2-yl)]F-OH)	–	–	inactive
C=C[C@H]1CN2CCC1C[C@H]2[C@H](O)c1ccnc2ccccc12 (stereo not given in full)	2.39%	–	–
COC(=O)C1=COC(C)C2CN3CCC4(C(=O)Nc5ccccc54)C3CC12 (stereo not given)	-8.2%	–	–
COc1ccc(CC2C(=O)NC(C)C(=O)N(C)C3Cc4ccc(cc4)Oc4cc(ccc4OC4OC(CO)C(O)C(O)C4O)CC(C(=O)NC(C)C(=O)NC(CCC(=O)O)C(=O)N2C)N(C)C3=O)cc1 (stereo not given)	-29.6%	–	–
CC1=CC2OC3CC(O)[C@](C)([C@@]2(C)C(O)C1=O)[C@]31CO1 (stereo not given in full)	–	7.31 µM (active)	–
NNC(=O)c1nn(Cc2ccc(Cl)cc2Cl)c2ccccc12	-14.6%	–	–
C=C1C(=O)O[C@@H]2[C@H]3C(=C)[C@@H](O)C[C@H]3C(=C)C[C@@H](O)[C@@H]12	6.92%	–	–
COC(=O)c1ccccc1C(=O)OC	3.72%	–	–
CN(C)CCO	-9.6%	–	–
O=Cc1ccccc1	-11.1% and 0.83%	–	–
CN(C)c1cc2c(cc1Sc1nc3c(N)nccc3n1CCNCC(C)(C)C)OCO2	–	0.731 µM (active)	–
CN=C(NS(=O)(=O)c1ccc(Cl)cc1)N1C[C@H](c2ccccc2)C(c2ccc(Cl)cc2)=N1	-19.1%	–	–
Cc1cccc(NC(=O)N[C@H]2CN(C)c3ccccc3C(c3ccccc3)=N2)c1	6.39%	–	–
Cc1c(N[C@@H](c2nnc(-c3ccc(C#N)cc3)o2)[C@H](C)O)ccc(C#N)c1Cl	-17.4%	–	–
N#Cc1cn([C@@H]2O[C@H](CO)[C@H](O)[C@@H]2O)c2ncnc(N)c12	–	0.0366 µM (active)	–
